Results from PubChem BioAssay (NCATS).
Inconclusive results are not listed. The source made the active and inactive calls. Unless noted, the call rests on the fitted dose curve; in most records, active means well fitted curve in either direction with a large enough effect (not every such curve was filed as active); inconclusive means small, poorly fitted or top-dose-only effect, or another doubt; inactive means flat fitted curve, though single readings scatter.

Assays:
[1] = molecular target: Lysosomal acid glucosylceramidase (Homo sapiens) (UniProt P04062); assay: Glucocerebrosidase-p2 (AID 348; in the data active means potency below about 10 µM; further: potency means the concentration at half of the fitted maximal effect); details: purified GBA, blue fluorogenic substrate, 40 min
In short: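 Normal human glucocerebrosidase (0.2 nM) with blue fluorogenic substrate (80 uM final) in citrate/phosphate pH 5.9 with 10mM sodium taurocholate, 0.01% tween-20; 40 min RT, NaOH/glycine stop; fluorescence Ex 365/Em 440; AC50 from a titration from 0.6 nM upwards.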

[2] = AP1 Signaling Pathway (AID 357); details: ME-180 AP-1-bla reporter, EGF-induced, beta-lactamase ratio, 5 h; at 7.69 µM (top of the series) unless noted;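 further: ME-180 reporter cells stimulated with EGF at its EC50 level; on the % scale 0 is the no-effect control and ±100 the full control effect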
In short: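 A ratiometric CCF4 readout (405 nm excitation; 460 and 530 nm emission) quantified AP-1-driven beta-lactamase in ME-180 cells after 5 h with compound and EC50 EGF; AC50 values were derived for activators and inhibitors.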

[3] = molecular target: Cytochrome P450 1A2 (Homo sapiens) (UniProt P05177); assay: p450-cyp1a2 (AID 410; calls by dose curve; further: potency means the concentration at half of the fitted maximal effect;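 on activity change, negative = inhibition: -100% = full effect of reference inhibitor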); details: recombinant CYP1A2, luciferin-ME demethylation, luminescence; series mostly up to 57 µM
In short: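 O-Demethylation of luciferin 6' methyl ether by human CYP1A2 is monitored as luciferase luminescence. Substrate sits at Km (100uM); enzyme is 20nM. Values are scaled to 57 uM furafylline as maximal inhibition.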

[4] = NFAT Signaling Pathway (AID 444); details: Jurkat NFAT-bla M1, carbachol, beta-lactamase ratio, 5 h; at 7.69 µM (top of the series) unless noted;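 further: carbachol stimulus at about its EC50 of 1 µM final; on the % scale 0 is the no-effect control and ±100 the full control effect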
In short: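 Read-out: CCF4 FRET ratio (460 nm/530 nm) after 1 h RT dye loading, used for %activity and AC50 from titration series. Cells: Jurkat NFAT-β-lactamase/M1 line, treated with compound plus 1 uM carbachol for 5 h, 37 °C.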

[5] = Stat Signaling Pathway (AID 446); details: ME-180 (cervical carcinoma) SIE beta-lactamase reporter, IL-6 stimulated, 5 h; at 7.69 µM (top of the series) unless noted;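 further: ME-180 cervical cancer cells given 40 pM IL-6 alongside compound; SIE-controlled beta-lactamase reporter measured as 460/530 nm FRET emission ratio; on the % scale 0 is the no-effect control and ±100 the full control effect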
In short: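 Overnight-plated ME-180 cells bearing a STAT Inducible Element beta-lactamase reporter; 5 h co-exposure to compound and 40 pM IL-6; values normalized to 300 pM IL-6 and 125 nM JAK inhibitor controls.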

[6] = molecular target: Glucocorticoid receptor (Homo sapiens) (UniProt P04150); assay: GR-EFC Redistribution (AID 451; calls by dose curve; further: potency means the concentration at half of the fitted maximal effect); details: CHO-K1 GR-EFC translocation, beta-gal luminescence, 2 h
In short: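 Translocation of GR-ED fusion to nuclear EA restores b-gal, read by luminescence after 1 h room-temperature detection. Engineered CHO-K1 biosensor cells, 1,000/well, exposed 2 h at 37 C to titrations up to 46 uM final.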

[7] = molecular target: Mitogen-activated protein kinase 10 (Mus musculus) (UniProt Q61831); assay: JNK3 AlphaScreen Assay (AID 530); details: JNK3 lysate, c-Jun phosphorylation; series mostly up to 57.1 µM;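 further: kinase came from lysate of stimulated human HepG2 cells; signal reports phosphorylation of biotinylated GST-cJun 1-79 at Ser73 with 10 µM ATP; on the % scale 0 is the no-effect control and ±100 the full control effect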
In short: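 qHTS titrations with 15 min compound pre-incubation before adding ATP (10 uM final). Read-out: AlphaScreen of Ser73-phosphorylated biotin-GST-cJun using HepG2 lysate JNK3 activated by IL-1β and TNFα.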

[8] = molecular target: 3',5'-cyclic-AMP phosphodiesterase 4B (Homo sapiens) (UniProt Q07343); assay: qHTS Assay for Inhibitors of PDE-IV (AID 607; active means well fitted activation curve with a large enough effect in the main read-out, with a control signal flat, not every such curve was filed as active; further: % of control where 0% means no effect); details: HEK293 ACTOne CNG channel cells, membrane potential fluorescence; series mostly up to 22.9 µM
In short: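 Live HEK293 cells with a modified cyclic nucleotide-gated (CNG) channel report intracellular cAMP via membrane-potential dye fluorescence (ex 535/em 590 nm). Endogenous PDE-IV was targeted. Compounds were tested at up to 22.9 uM final; RO 20-1724 100 uM served as control.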

[9] = molecular target: Cytochrome P450 3A4 (Homo sapiens) (UniProt P08684); assay: qHTS Assay for Activators of Cytochrome P450 3A4 (AID 885; active means well fitted curve in the direction sought with a large enough effect; an effect the other way counts as inactive or inconclusive; further: nearly all actives have a fitted effect of over 65% in size); details: recombinant CYP3A4, Luciferin-PPXE luminescence, 60 min; series mostly up to 57.1 µM
In short: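 Using 20nM recombinant human CYP3A4 in potassium phosphate (200mM), substrate Luciferin-PPXE at 25uM, luminescent luciferin detection followed a 60-min RT NADPH reaction; data scaled to 57 uM ketoconazole.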

[10] = qHTS Assay for Lipid Storage Modulators (AID 1519; calls by dose curve); details: Drosophila S3 cells, BODIPY lipid droplet/cell ratio, laser cytometry, cells loaded with oleic acid; for activity change, negative = inhibition: at 57.5 µM (top of the series)
In short: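 Cells seeded at 5,000 per well were treated with compounds over a concentration series and loaded with oleic acid (400 uM, as added). Lipid droplet fluorescence (488 nm excitation, 500-530 nm channel) was read by laser-scanning cytometry and normalized to 20 uM Triacsin C.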

[11] = Primary qHTS for small molecule stabilizers of the endoplasmic reticulum resident proteome: Secreted ER Calcium Modulated Protein (SERCaMP) assay (AID 1508630; active means well fitted curve in the direction sought with a large enough effect; an effect the other way counts as inactive or inconclusive; further: on the % scale 0 is the no-effect control and ±100 the full control effect); details: SH-SY5Y GLuc-SERCaMP (Gaussia luciferase released on ER calcium loss) secretion, thapsigargin, luminescence; series mostly up to 38.4 µM
In short: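 The SH-SY5Y reporter protocol was run at 3 concentrations up to 38.3 uM (primary) or 11 concentrations (follow-up): 16 h compound, 100 nM thapsigargin for 4 h, then extracellular luciferase luminescence.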

[12] = Confirmation and Secondary Assay for Modulators of Hemoglobin Beta Chain Splicing at IVS2 654 locus (AID 910; active means well fitted curve in the direction sought with a large enough effect; an effect the other way counts as inactive or inconclusive;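 further: HeLa cells stably carrying EGFP split by mutant beta-globin IVS2-654 intron; per-well total GFP intensity by laser scanning cytometry after 2-day treatment; % of control where 0% means no effect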); details: HeLa EGFP-654 splicing reporter, GFP fluorescence, 48 h; series mostly up to 38.3 µM
In short: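 Readout: per-well total peak green fluorescence (488 nm ex, 500–520 nm em) from objects 5–250 µm, reflecting correct splicing of an EGFP-654 reporter. Compounds were applied for 2 days at 37 °C to overnight-plated HeLa EGFP-654 cells; controls were DMSO and 500 nM IVS2-654 PNA.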

[13] = Confirmation and Secondary Assay for Modulators of Hemoglobin Beta Chain Splicing at IVS2 705 locus (AID 930; active means well fitted curve in the direction sought with a large enough effect; an effect the other way counts as inactive or inconclusive;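 further: HeLa cells stably expressing the EGFP-705 splicing reporter; GFP fluorescence per well restored by corrected splicing of the IVS2-705 intron in EGFP; % of control where 0% means no effect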); details: HeLa EGFP-705 splicing reporter, GFP fluorescence, 48 h; series mostly up to 38.3 µM
In short: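 Per-well GFP, captured at 1 x 8 µm resolution with 488 nm excitation, served as the read-out for HeLa EGFP-705 cells incubated 2 days with test compound versus DMSO.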

[14] = molecular target: Cytochrome P450 3A4 (Homo sapiens) (UniProt P08684); assay: qHTS Assay for Inhibitors and Substrates of Cytochrome P450 3A4 (AID 884; active means well fitted curve in the direction sought with a large enough effect; an effect the other way counts as inactive or inconclusive; further: potency means the concentration at half of the fitted maximal effect; nearly all actives have a fitted effect of over 50% in size); details: recombinant CYP3A4, Luciferin-PPXE luminescence; series mostly up to 57.1 µM
In short: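 Luminescent readout of luciferin produced by CYP3A4 (20 nM) dealkylation of Luciferin-PPXE, 25 uM (its KM). NADPH-driven reaction ran 60 min at RT after 10 min compound preincubation; data scaled to 57 uM ketoconazole as 100% inhibition.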

[15] = molecular target: Cytochrome P450 2C19 (Homo sapiens) (UniProt P33261); assay: qHTS Assay for Inhibitors and Substrates of Cytochrome P450 2C19 (AID 899; active means well fitted curve in the direction sought with a large enough effect; an effect the other way counts as inactive or inconclusive; further: potency means the concentration at half of the fitted maximal effect; nearly all actives have a fitted effect of over 60% in size); details: recombinant CYP2C19, luciferin-H EGE luminescence; series mostly up to 57.1 µM
In short: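 5nM enzyme + 10uM Luciferin-H EGE (=KM), 50mM KPO4; cpd pin-transferred, 10 min 37C; NADPH regen, 60 min 37C; stopped w/ luciferin detection reagent, 20 min; luminescence. Normalized to 57uM ketoconazole (AC100).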

[16] = measured here: cell count channel max response
[17] = measured here: lipid channel max response

Cytochrome P450 1A2 (Homo sapiens), sequence (P05177 whole entry, looked up): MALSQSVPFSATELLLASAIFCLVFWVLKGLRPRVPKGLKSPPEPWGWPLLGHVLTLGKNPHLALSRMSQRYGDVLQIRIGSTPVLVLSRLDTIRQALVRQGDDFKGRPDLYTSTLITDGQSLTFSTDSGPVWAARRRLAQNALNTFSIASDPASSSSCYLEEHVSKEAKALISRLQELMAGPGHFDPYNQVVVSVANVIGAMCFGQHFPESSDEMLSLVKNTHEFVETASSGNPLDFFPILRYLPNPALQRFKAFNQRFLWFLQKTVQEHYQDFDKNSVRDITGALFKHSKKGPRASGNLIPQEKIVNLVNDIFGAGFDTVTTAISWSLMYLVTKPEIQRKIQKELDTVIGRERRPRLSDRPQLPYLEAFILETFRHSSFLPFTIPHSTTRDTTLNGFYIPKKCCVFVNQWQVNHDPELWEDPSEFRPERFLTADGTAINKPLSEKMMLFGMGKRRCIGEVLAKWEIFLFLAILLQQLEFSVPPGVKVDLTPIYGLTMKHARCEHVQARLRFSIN
Glucocorticoid receptor (Homo sapiens), sequence (P04150 whole entry, looked up, the tested form may be a part): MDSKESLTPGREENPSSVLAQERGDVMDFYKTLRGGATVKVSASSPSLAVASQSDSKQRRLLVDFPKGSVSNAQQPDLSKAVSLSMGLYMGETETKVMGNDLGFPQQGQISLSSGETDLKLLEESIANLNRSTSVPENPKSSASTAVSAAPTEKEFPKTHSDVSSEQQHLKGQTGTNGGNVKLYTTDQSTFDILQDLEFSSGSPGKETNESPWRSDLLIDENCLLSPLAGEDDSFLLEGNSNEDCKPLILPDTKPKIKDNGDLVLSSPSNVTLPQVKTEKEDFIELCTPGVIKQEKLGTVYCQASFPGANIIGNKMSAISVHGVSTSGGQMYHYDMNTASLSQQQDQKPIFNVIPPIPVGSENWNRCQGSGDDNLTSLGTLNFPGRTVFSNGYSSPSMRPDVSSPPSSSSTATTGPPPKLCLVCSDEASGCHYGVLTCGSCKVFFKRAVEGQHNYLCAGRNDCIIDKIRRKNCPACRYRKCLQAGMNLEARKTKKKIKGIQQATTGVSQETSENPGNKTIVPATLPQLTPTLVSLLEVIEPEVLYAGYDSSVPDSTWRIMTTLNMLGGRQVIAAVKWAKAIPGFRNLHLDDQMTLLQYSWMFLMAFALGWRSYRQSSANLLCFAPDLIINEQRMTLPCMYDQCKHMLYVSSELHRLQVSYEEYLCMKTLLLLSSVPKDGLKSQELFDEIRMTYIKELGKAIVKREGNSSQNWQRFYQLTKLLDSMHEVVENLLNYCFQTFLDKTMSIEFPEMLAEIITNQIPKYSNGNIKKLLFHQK
3',5'-cyclic-AMP phosphodiesterase 4B (Homo sapiens), sequence (Q07343 whole entry, looked up): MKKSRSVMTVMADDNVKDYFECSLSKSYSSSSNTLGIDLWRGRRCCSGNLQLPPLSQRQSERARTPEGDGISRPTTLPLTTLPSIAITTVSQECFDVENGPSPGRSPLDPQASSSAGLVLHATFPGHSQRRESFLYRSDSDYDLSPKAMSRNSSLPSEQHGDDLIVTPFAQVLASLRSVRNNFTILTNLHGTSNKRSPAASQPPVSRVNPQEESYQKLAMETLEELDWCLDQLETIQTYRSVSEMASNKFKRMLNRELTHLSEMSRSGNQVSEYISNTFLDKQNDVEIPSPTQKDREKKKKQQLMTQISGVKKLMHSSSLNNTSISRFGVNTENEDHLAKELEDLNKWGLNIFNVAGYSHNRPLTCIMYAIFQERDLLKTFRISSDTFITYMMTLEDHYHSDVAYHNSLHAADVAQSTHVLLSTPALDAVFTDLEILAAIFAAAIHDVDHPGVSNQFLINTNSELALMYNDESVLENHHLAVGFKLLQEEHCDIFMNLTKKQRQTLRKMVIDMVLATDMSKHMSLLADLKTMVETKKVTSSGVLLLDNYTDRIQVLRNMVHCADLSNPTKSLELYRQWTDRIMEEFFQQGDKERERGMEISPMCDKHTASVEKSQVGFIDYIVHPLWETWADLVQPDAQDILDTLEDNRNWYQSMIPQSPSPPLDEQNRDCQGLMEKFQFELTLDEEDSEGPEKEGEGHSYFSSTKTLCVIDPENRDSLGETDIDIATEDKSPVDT
Cytochrome P450 3A4 (Homo sapiens), sequence (P08684 whole entry, looked up): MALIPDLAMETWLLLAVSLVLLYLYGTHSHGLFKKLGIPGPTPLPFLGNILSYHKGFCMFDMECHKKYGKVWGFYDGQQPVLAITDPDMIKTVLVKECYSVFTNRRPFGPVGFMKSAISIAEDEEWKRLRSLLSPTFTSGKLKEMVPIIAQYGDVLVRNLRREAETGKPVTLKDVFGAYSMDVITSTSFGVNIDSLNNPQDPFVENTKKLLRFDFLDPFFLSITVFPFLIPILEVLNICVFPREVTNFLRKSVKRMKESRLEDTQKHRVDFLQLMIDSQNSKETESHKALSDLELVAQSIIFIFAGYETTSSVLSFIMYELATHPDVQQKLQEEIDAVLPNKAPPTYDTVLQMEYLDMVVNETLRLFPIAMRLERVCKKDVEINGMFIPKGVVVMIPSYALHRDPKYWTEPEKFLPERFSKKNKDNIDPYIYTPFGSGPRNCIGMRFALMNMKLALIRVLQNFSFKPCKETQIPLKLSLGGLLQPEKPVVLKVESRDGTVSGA
Lysosomal acid glucosylceramidase (Homo sapiens), sequence (P04062 whole entry, looked up): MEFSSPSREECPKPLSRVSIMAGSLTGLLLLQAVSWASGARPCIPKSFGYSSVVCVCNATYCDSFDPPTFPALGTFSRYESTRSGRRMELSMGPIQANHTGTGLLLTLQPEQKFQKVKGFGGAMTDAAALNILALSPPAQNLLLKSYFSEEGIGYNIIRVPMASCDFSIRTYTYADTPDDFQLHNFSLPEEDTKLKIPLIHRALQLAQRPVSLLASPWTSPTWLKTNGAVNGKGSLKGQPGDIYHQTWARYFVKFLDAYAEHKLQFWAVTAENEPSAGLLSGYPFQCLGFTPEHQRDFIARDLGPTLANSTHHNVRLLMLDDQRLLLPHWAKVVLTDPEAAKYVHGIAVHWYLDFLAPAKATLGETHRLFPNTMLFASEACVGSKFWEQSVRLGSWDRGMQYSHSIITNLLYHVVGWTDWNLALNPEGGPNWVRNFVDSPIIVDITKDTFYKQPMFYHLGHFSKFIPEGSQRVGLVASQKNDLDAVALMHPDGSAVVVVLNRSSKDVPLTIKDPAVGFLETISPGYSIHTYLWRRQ
Cytochrome P450 2C19 (Homo sapiens), sequence (P33261 whole entry, looked up): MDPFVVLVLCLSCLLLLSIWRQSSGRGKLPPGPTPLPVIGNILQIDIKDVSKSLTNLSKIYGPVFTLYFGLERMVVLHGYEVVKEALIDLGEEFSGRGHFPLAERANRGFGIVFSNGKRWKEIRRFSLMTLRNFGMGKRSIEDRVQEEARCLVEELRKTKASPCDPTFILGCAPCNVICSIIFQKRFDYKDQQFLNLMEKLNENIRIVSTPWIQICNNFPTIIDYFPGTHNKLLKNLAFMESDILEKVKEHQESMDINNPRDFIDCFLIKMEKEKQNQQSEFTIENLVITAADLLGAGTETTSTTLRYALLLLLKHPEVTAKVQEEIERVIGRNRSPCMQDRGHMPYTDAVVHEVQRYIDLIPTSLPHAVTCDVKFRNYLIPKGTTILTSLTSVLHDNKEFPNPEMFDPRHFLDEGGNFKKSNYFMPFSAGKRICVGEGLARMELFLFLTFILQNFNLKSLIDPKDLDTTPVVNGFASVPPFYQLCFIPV

Cn1cccc1C(=O)N1CCC[C@@]2(CCN(Cc3ccc(C#N)cc3)C2)C1
16.5%: max response [10, 17]
7.42%: max response [10, 16]
inactive: Potency [1] > 11.4 µM | activity change, negative = inhibition [2] -2.05% | Potency [3] | activity change, negative = inhibition [4] -13.8% | activity, negative = inhibition [5] -3.28% | Potency [6] > 46 µM | outcome [7] | Potency [8] | Potency [9] | activity change, negative = inhibition [10] 4.84% | Potency [11]

Cc1noc(C)c1C(=O)N1CCC2(CCCN(c3ccccc3)C2)CC1
inactive: Potency [1] > 11.4 µM | activity change, negative = inhibition [2] -12.1% | Potency [3] | activity change, negative = inhibition [4] -9.55% | activity, negative = inhibition [5] -1.28% | Potency [6] > 46 µM | outcome [7] | Potency [8] | Potency [9] | activity change, negative = inhibition [10] -0.946% | Potency [11]
8.91%: max response [10, 16]
9.27%: max response [10, 17]

CS(=O)(=O)N1CCC[C@@]2(CCN(c3ccccc3)C2)C1
inactive: Potency [1] > 11.4 µM | activity change, negative = inhibition [2] -11.3% | activity change, negative = inhibition [4] -3.01% | activity, negative = inhibition [5] -2.15% | Potency [6] > 46 µM | outcome [7] | Potency [8] | Potency [9] | activity change, negative = inhibition [10] -16.2% | Potency [11]
active: Potency [3] 31.6 µM
2%: max response [10, 16]
-14%: max response [10, 17]

COc1ccccc1CN1CC2(CCN(C(=O)c3cnccn3)CC2)C1
inactive: Potency [1] > 11.4 µM | activity change, negative = inhibition [2] 2.43% | Potency [3] | activity change, negative = inhibition [4] -17.5% | activity, negative = inhibition [5] -6.42% | Potency [6] > 46 µM | outcome [7] | Potency [8] | Potency [9] | activity change, negative = inhibition [10] 3% | Potency [11]
12%: max response [10, 16]
20.3%: max response [10, 17]

COc1ccc(C(=O)N2CCC3(CC2)CN(Cc2ccc(C#N)cc2)C3)cc1
11.7%: max response [10, 17]
inactive: Potency [1] > 11.4 µM | activity change, negative = inhibition [2] 11% | Potency [3] | activity change, negative = inhibition [4] -0.922% | activity, negative = inhibition [5] 8.44% | Potency [6] > 46 µM | outcome [7] | Potency [8] | Potency [9] | activity change, negative = inhibition [10] -3% | Potency [11]
13.1%: max response [10, 16]

O=C(c1ccco1)N1CCC[C@@]2(CCN(Cc3nccs3)C2)C1
inactive: Potency [1] > 11.4 µM | activity change, negative = inhibition [2] 1.19% | Potency [3] | activity change, negative = inhibition [4] -14% | activity, negative = inhibition [5] -3.91% | Potency [6] > 46 µM | outcome [7] | Potency [8] | Potency [9] | activity change, negative = inhibition [10] 4.23% | Potency [11]
5.76%: max response [10, 16]
12.9%: max response [10, 17]

COc1ccc(C(=O)N2CCC[C@@]3(CCN(C(=O)Nc4ccccc4)C3)C2)cc1
24.1%: max response [10, 17]
active: Potency [3] 15.8 µM
inactive: Potency [1] > 11.4 µM | activity change, negative = inhibition [2] -19.4% | activity change, negative = inhibition [4] 12.1% | activity, negative = inhibition [5] -4.43% | Potency [6] > 46 µM | outcome [7] | Potency [8] | Potency [9] | activity change, negative = inhibition [10] 10.7% | Potency [11]
8.67%: max response [10, 16]

CS(=O)(=O)N1CCC2(CCCN(C(=O)Nc3cccc(C#N)c3)C2)CC1
21%: max response [10, 17]
inactive: Potency [1] > 11.4 µM | activity change, negative = inhibition [2] 2.54% | Potency [3] | activity change, negative = inhibition [4] 1.96% | activity, negative = inhibition [5] 1.15% | Potency [6] > 46 µM | outcome [7] | Potency [8] | Potency [9] | activity change, negative = inhibition [10] 6.12% | Potency [11]
14.7%: max response [10, 16]

CS(=O)(=O)N1CCC[C@@]2(CCN(c3ccccn3)C2)C1
inactive: Potency [1] > 11.4 µM | activity change, negative = inhibition [2] -9.92% | Potency [3] | activity change, negative = inhibition [4] -19.3% | activity, negative = inhibition [5] -8.41% | Potency [6] > 46 µM | outcome [7] | Potency [8] | Potency [9] | activity change, negative = inhibition [10] 2.29% | Potency [11]
2.21%: max response [10, 17]
-1.27%: max response [10, 16]

COc1cccc(-c2ccc3ncnc(NC4CCNCC4)c3c2)c1
inactive: outcome [12] | outcome [13]

O=S(=O)(c1ccccc1)N1CCC[C@@]2(CCN(c3ccccc3)C2)C1
inactive: Potency [1] > 11.4 µM | activity change, negative = inhibition [2] -10.1% | activity change, negative = inhibition [4] -13.8% | activity, negative = inhibition [5] -4.22% | Potency [6] > 46 µM | Potency [9] | activity change, negative = inhibition [10] -16% | Potency [11]
-9.53%: max response [10, 17]
active: Potency [3] 3.98 µM | Potency [14] 5.01 µM | Potency [15] 0.316 µM
5.79%: max response [10, 16]

O=C(Nc1ccccc1)N1CCC2(CC1)CCN(S(=O)(=O)c1ccccc1)CC2
inactive: Potency [1] > 11.4 µM | activity change, negative = inhibition [2] -0.036% | activity change, negative = inhibition [4] 21.1% | Potency [6] > 46 µM | outcome [7] | Potency [8] | Potency [9] | activity change, negative = inhibition [10] 3.55% | Potency [11]
active: Potency [3] 7.94 µM
-0.439%: max response [10, 16]
7.34%: max response [10, 17]

Cc1noc(C)c1C(=O)N1CCC[C@@]2(CCN(C(=O)Nc3cccc(F)c3)C2)C1
active: Potency [14] 5.01 µM
13.6%: max response [10, 17]
8.32%: max response [10, 16]
inactive: Potency [1] > 11.4 µM | activity change, negative = inhibition [2] -2.75% | Potency [3] | activity change, negative = inhibition [4] 9.58% | activity, negative = inhibition [5] 8.15% | outcome [7] | Potency [8] | Potency [9] | activity change, negative = inhibition [10] 3.82% | Potency [11]

CS(=O)(=O)N1CCC2(CC1)CN(Cc1nccs1)C2
inactive: Potency [1] > 11.4 µM | activity change, negative = inhibition [2] -7.04% | activity change, negative = inhibition [4] 11.5% | activity, negative = inhibition [5] 6.32% | Potency [6] > 46 µM | Potency [8] | activity change, negative = inhibition [10] 3.27% | Potency [11]
13.6%: max response [10, 16]
18.5%: max response [10, 17]
active: Potency [3] 6.31 µM
